Reference: PubChem BioAssay (Tox21)
Records with an inconclusive call do not appear. Active and inactive are the calls of the source. Calls come from the whole dose curve; as a rule, active = well fitted cell-killing curve with a large enough effect in the repeat runs; inconclusive = weak or mixed curves; inactive = flat fitted curve, though single readings scatter.

test: qHTS assay to identify small molecule antagonists of the estrogen related receptor (ERR) signaling pathway - cell viability counter screen (AID 1224818); settings: ERR reporter cell line viability counter screen; series mostly up to 46.1 µM
Excerpt: National Center for Advancing Translational Sciences [NCATS]
NIH Chemical Genomics Center [NCGC]
U.S. Environmental Protection Agency [EPA]
National Institutes of Environmental Health Sciences [NIEHS]
National Toxicology Program [NTP]
U.S. Food and Drug Administration [FDA]
Estrogen related receptors (ERRs), the first orphan nuclear receptors discovered, play an important role in the control of cellular energy metabolism. ERRs are required for high-energy production in response to the environmental challenges. ERR-alpha was also identified as an adverse marker for breast cancer progression; ERR-alpha-positive tumors have a poor prognosis. To screen and to identify environmental compounds that perturb the ERR signaling pathways could provide valuable information for potential therapeutic or preventive measures in the treatment of metabolic disease. To differentiate true ERR antagonists or agonist from cytotoxic substances, the assay is multiplexed with cell viability assay.
Tox21 Assay Protocol Summary:
The ERR cells were dispensed at 2,000 cells/5 ul/well in 1536-well white plates using a Multidrop dispenser. After the assay plates were incubated at a 37 C/5% CO2 incubator for 6 hours, 23 nL of compounds dissolved in DMSO, positive and negative controls or DMSO only was transferred to the assay plate by a pin tool. The plates were incubated at 37 C for 17.5 hours. 1 ul/well of CellTiter-Fluor reagent was added into the assay plates using a Flying Reagent Dispenser. After 30 min incubation at 37 C/5% CO2, the fluorescence intensity in the plates was measured using a ViewLux plate reader.

Row | Compound | outcome
1 | CC(=O)Oc1ccccc1C(=O)O | inactive
2 | O=c1c(-c2ccc(O)cc2)coc2cc(O)cc(O)c12 | inactive
3 | COc1cc2c(c(OC)c1OC)-c1ccc(OC)c(=O)cc1[C@@H](NC(C)=O)CC2 | inactive
4 | CN/C(=C\[N+](=O)[O-])NCCSCc1ccc(CN(C)C)o1 | inactive
5 | N[C@@H](Cc1c[nH]c2ccccc12)C(=O)O | inactive
6 | Cn1cnc2c1c(=O)[nH]c(=O)n2C | inactive
7 | C[C@]12C[C@H](O)[C@H]3[C@@H](CCC4=CC(=O)CC[C@@]43C)[C@@H]1CC[C@@H]2C(=O)CO | inactive
8 | CC(C)(C)NCC(O)c1ccc(O)c(CO)c1 (configuration not stated) | inactive
9 | CC1=C(/C=C/C(C)=C/C=C/C(C)=C/C(=O)O)C(C)(C)CCC1 | inactive
10 | C[C@]12CC[C@@H]3c4ccc(O)cc4C[C@@H](CCCCCCCCCS(=O)CCCC(F)(F)C(F)(F)F)[C@H]3[C@@H]1CC[C@@H]2O (some centres not stated) | inactive
11 | N[C@@H](Cc1c[nH]c2ccc(O)cc12)C(=O)O | inactive
12 | C[C@]12CC[C@@H]3c4ccc(O)cc4CC[C@H]3[C@@H]1CCC2=O | inactive
13 | NC(=O)OCC(COC(N)=O)c1ccccc1 | inactive
14 | O=C(O)Cc1cccc2ccccc12 | inactive
15 | CC(C)Cc1ccc(C(C)C(=O)O)cc1 (configuration not stated) | inactive
16 | NC(=O)N1c2ccccc2C=Cc2ccccc21 | inactive
17 | CCOC(=O)C(C)(C)Oc1ccc(Cl)cc1 | inactive
18 | CC(=O)c1ccc(S(=O)(=O)NC(=O)NC2CCCCC2)cc1 | inactive
19 | Cc1cnc(NC(=O)C2=C(O)c3ccccc3S(=O)(=O)N2C)s1 | inactive
20 | CCN(CC)CCOC(=O)c1ccc(N)cc1 | inactive
21 | COc1ccccc1O | inactive
22 | NC(=O)NO | inactive
